Experimental data taken from the supplement of paper PMC11732987, “Enantioselective OTUD7B fragment discovery through chemoproteomics screening and high-throughput optimisation” (Communications Chemistry, 2025).

Experiments:
Experiment in all cases: log2 ratio of Biotin-Ahx-Ub-VS probe labelling (fragment/DMSO); higher = less target engagement (more negative = stronger competition), active = hit call of the paper (q ≤ 0.05, log2 ratio ≤ -1)
Conditions in all cases: compound concentration: 200 uM; treatment time: 3 h
USP42 = molecular target: T1, USP42 (UniProt Q9H9J4)
T1 sequence (whole entry): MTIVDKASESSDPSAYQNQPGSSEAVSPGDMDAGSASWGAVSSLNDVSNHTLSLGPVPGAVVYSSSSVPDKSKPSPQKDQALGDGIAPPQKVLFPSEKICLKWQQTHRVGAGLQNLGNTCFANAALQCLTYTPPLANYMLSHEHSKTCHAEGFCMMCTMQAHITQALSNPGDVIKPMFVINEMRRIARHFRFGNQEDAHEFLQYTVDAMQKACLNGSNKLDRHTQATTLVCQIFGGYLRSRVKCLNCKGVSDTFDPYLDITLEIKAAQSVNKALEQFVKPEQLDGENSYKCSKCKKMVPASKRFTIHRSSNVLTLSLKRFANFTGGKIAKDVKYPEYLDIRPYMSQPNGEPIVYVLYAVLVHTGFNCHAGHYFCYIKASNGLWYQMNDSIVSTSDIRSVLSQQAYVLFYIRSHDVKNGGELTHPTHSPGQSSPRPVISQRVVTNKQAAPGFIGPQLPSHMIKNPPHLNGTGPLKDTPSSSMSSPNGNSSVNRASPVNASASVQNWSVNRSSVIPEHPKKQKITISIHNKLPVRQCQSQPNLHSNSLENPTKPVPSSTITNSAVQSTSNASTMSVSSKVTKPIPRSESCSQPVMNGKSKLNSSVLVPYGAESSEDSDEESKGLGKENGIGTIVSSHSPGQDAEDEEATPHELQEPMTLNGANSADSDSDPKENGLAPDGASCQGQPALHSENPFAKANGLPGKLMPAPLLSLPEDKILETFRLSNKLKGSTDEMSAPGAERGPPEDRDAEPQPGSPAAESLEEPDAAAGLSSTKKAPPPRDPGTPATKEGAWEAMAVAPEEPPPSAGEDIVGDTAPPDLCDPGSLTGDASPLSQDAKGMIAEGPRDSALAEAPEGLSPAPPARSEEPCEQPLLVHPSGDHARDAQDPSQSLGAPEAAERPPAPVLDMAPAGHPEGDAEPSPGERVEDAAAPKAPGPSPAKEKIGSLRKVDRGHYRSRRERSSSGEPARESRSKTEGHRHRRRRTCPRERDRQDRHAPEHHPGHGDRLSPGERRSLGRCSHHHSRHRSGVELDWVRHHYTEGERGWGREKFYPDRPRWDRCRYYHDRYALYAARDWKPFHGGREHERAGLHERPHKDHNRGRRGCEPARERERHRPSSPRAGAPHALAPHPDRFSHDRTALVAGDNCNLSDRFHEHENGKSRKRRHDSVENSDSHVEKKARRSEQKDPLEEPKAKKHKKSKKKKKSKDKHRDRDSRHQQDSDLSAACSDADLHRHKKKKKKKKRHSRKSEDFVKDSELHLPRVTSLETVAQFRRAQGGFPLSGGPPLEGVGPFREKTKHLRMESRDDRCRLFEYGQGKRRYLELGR
Method in brief: (§1)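 Each value is an average log2 ratio of fragment to vehicle, tested by unpaired t-test. The underlying Spectronaut label-free quantities were global-median-normalised, and only proteins with ≥2 unique peptides were included. Triplicate HEK293T lysate samples (495 µg) were exposed to fragment at 200 µM or vehicle for 3 h, then to Biotin-Ahx-Ub-VS at 0.5 µM final for 1 h, before NeutrAvidin enrichment of labelled DUBs, LysC and trypsin digestion, and diaPASEF LC-MS/MS.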

USP46 = USP46 (UniProt P62068)
USP46, sequence (P62068 whole entry): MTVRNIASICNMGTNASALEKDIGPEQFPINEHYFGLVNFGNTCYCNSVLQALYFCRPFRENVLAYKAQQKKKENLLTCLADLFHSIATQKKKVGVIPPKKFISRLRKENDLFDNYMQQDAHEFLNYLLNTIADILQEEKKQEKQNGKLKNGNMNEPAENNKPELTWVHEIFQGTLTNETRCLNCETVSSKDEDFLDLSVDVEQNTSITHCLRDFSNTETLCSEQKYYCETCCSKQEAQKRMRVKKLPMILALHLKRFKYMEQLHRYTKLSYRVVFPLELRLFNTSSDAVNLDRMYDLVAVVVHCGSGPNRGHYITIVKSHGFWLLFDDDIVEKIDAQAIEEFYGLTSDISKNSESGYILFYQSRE
Method in brief: as §1

USP47 = molecular target: T2, USP47 (UniProt Q96K76)
T2 sequence (whole entry): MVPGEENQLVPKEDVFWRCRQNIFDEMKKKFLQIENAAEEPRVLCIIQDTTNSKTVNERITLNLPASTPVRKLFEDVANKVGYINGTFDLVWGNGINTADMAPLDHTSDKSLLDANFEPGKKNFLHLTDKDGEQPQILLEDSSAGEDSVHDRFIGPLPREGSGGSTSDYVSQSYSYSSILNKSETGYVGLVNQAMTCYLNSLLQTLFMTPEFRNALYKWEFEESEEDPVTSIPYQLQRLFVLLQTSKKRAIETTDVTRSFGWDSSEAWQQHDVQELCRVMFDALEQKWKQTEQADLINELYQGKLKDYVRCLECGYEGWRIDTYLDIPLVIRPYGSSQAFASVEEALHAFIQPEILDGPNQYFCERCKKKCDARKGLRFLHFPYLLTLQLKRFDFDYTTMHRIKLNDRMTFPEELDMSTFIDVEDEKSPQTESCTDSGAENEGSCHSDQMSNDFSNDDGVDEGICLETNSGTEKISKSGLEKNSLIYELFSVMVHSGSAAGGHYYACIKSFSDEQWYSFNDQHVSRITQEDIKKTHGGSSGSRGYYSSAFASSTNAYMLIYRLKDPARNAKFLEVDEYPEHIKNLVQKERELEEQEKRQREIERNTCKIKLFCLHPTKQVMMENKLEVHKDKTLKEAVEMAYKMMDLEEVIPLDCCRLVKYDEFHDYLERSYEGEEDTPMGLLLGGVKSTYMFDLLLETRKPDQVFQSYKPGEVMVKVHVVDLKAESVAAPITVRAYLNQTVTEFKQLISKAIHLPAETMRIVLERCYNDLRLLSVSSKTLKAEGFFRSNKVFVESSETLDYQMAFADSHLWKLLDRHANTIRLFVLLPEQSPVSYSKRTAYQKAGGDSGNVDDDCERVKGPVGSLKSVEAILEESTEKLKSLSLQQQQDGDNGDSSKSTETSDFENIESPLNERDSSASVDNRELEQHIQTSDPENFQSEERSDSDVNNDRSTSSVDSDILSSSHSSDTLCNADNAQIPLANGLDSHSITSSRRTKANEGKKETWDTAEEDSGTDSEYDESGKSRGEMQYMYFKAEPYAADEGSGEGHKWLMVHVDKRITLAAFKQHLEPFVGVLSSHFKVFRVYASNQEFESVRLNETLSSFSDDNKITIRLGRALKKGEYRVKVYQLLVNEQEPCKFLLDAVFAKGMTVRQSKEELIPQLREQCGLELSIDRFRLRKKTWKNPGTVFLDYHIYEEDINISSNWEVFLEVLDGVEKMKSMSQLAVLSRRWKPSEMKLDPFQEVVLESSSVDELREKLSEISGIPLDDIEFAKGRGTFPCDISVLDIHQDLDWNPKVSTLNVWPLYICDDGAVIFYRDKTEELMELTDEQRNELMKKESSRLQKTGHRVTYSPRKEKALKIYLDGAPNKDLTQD
Method in brief: as §1

USP48 = molecular target: T3, USP48 (UniProt Q86UV5)
T3 sequence (whole entry): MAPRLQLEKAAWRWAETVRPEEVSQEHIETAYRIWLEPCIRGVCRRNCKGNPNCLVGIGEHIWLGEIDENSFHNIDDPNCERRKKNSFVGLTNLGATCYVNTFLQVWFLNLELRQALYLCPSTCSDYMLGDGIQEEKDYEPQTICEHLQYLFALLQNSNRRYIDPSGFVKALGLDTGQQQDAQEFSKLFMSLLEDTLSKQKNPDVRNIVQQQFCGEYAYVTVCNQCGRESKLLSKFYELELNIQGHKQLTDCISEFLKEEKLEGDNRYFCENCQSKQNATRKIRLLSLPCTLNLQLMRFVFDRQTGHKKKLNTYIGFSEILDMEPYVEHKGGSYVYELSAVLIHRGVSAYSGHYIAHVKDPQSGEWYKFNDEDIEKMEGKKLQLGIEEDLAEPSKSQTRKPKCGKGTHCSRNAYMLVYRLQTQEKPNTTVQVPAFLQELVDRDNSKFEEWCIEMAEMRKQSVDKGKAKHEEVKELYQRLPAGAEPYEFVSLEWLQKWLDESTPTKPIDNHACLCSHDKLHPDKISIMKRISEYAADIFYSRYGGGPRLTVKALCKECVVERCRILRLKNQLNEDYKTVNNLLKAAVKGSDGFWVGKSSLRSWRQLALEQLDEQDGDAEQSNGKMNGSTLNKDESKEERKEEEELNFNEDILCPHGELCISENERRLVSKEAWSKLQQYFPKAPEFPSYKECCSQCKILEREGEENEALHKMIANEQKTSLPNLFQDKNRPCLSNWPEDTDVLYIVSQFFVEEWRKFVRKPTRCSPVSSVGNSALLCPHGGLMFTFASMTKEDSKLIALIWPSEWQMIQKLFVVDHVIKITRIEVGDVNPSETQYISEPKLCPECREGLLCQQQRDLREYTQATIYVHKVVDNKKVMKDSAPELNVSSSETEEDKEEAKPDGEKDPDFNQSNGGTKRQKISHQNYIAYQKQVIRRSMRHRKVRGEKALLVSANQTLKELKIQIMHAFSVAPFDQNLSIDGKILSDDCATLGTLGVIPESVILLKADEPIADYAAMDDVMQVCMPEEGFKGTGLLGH
Method in brief: as §1

USP5 = molecular target: T4, USP5 (UniProt P45974)
T4 sequence (whole entry): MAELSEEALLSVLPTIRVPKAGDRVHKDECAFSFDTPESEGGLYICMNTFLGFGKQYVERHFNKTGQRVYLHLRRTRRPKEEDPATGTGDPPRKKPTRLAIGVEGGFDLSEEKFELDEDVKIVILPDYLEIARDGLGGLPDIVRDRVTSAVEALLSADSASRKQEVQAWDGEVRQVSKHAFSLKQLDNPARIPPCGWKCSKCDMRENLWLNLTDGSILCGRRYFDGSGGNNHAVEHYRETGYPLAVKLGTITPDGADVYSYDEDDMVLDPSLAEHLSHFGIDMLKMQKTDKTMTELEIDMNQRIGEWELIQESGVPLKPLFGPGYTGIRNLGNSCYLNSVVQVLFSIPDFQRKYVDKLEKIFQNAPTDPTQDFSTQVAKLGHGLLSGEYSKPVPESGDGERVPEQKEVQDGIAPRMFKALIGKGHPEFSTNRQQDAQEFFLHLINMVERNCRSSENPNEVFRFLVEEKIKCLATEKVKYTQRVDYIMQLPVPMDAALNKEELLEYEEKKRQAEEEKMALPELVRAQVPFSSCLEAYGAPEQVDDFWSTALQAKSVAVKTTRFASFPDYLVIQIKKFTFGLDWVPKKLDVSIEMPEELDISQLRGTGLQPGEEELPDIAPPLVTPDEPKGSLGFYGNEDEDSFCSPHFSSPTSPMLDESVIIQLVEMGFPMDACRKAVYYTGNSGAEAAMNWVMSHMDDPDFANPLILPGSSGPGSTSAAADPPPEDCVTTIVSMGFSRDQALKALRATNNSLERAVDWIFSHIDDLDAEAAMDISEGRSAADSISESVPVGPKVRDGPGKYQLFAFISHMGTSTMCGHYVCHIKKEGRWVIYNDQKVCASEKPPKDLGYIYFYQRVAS
Method in brief: as §1

USP54 = USP54 (UniProt Q70EL1)
USP54, sequence (Q70EL1 whole entry): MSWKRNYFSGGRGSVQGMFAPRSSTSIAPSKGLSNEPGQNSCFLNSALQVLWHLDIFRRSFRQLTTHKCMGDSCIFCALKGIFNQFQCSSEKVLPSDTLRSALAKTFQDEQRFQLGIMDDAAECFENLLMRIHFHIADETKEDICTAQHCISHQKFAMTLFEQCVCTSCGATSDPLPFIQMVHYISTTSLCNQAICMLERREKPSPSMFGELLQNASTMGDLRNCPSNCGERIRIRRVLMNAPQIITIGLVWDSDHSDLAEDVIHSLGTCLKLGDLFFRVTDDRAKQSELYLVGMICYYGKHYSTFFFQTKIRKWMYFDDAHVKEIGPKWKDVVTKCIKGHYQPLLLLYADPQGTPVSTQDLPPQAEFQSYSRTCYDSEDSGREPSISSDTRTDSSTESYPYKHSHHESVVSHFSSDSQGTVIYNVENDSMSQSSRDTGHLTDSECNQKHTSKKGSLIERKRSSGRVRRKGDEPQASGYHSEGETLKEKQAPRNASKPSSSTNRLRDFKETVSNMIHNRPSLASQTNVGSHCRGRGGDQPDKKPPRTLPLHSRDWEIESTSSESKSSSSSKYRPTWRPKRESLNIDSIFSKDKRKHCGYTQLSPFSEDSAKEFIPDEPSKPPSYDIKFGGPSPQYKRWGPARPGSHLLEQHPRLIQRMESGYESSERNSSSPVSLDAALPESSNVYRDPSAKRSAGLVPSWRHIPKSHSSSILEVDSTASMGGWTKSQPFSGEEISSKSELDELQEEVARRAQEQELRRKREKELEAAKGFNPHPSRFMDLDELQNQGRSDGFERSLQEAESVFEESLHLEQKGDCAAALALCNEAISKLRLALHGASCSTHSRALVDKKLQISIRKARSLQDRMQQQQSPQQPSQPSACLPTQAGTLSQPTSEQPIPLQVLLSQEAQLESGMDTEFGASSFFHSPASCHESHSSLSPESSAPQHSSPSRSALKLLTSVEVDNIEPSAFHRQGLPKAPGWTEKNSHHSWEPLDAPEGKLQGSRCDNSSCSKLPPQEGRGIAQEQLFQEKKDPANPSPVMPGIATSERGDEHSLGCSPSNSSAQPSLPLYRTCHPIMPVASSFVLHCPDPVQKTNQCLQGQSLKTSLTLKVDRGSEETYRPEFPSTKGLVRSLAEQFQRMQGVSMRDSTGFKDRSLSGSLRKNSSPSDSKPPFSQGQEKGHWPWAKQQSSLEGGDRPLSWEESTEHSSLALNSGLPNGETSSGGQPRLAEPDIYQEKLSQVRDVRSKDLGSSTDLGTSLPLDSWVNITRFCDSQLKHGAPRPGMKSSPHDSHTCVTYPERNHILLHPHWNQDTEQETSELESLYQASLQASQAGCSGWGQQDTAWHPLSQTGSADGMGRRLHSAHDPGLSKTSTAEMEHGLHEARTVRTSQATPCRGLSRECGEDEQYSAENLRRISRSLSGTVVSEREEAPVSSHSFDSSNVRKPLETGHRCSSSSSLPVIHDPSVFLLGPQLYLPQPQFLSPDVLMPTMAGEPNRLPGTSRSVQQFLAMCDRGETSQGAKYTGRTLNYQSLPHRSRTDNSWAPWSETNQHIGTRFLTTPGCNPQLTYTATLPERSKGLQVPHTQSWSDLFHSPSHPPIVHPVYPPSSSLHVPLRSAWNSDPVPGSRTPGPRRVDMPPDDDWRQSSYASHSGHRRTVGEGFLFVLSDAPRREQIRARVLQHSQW
Method in brief: as §1

USP7 = USP7 (UniProt Q93009)
Method in brief: as §1

USP8 = molecular target: T5, USP8 (UniProt P40818)
T5 sequence (whole entry): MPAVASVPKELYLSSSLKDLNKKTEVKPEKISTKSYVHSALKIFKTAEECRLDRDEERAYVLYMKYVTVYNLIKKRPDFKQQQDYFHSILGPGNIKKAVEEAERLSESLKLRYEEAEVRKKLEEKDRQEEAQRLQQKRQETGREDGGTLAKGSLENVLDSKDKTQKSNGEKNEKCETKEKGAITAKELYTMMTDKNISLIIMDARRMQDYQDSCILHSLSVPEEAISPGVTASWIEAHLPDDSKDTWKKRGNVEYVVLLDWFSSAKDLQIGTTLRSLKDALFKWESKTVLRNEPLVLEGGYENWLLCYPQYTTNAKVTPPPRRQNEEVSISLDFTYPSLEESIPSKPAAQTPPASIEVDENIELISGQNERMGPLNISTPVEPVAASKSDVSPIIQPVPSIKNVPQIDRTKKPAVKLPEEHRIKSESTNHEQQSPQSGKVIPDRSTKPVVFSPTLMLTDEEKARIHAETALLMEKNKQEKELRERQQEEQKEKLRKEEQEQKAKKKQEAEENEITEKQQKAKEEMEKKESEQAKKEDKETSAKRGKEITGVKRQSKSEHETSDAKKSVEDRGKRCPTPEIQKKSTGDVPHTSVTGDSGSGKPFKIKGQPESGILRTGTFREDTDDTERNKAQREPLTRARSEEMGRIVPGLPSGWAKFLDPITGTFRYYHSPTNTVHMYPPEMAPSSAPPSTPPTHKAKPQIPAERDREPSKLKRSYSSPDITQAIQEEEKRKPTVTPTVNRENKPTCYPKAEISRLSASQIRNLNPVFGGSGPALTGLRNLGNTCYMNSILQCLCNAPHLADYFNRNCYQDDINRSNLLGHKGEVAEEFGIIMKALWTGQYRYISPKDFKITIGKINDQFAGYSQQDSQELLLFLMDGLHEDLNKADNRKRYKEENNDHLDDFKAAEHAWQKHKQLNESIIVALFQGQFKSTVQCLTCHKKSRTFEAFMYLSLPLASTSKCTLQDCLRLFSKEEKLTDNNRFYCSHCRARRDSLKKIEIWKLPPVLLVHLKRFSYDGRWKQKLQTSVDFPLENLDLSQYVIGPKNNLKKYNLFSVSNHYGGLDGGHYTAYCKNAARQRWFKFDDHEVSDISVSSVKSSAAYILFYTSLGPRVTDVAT
Method in brief: as §1

USP9X = USP9X (UniProt Q93008)
USP9X, sequence (Q93008 whole entry): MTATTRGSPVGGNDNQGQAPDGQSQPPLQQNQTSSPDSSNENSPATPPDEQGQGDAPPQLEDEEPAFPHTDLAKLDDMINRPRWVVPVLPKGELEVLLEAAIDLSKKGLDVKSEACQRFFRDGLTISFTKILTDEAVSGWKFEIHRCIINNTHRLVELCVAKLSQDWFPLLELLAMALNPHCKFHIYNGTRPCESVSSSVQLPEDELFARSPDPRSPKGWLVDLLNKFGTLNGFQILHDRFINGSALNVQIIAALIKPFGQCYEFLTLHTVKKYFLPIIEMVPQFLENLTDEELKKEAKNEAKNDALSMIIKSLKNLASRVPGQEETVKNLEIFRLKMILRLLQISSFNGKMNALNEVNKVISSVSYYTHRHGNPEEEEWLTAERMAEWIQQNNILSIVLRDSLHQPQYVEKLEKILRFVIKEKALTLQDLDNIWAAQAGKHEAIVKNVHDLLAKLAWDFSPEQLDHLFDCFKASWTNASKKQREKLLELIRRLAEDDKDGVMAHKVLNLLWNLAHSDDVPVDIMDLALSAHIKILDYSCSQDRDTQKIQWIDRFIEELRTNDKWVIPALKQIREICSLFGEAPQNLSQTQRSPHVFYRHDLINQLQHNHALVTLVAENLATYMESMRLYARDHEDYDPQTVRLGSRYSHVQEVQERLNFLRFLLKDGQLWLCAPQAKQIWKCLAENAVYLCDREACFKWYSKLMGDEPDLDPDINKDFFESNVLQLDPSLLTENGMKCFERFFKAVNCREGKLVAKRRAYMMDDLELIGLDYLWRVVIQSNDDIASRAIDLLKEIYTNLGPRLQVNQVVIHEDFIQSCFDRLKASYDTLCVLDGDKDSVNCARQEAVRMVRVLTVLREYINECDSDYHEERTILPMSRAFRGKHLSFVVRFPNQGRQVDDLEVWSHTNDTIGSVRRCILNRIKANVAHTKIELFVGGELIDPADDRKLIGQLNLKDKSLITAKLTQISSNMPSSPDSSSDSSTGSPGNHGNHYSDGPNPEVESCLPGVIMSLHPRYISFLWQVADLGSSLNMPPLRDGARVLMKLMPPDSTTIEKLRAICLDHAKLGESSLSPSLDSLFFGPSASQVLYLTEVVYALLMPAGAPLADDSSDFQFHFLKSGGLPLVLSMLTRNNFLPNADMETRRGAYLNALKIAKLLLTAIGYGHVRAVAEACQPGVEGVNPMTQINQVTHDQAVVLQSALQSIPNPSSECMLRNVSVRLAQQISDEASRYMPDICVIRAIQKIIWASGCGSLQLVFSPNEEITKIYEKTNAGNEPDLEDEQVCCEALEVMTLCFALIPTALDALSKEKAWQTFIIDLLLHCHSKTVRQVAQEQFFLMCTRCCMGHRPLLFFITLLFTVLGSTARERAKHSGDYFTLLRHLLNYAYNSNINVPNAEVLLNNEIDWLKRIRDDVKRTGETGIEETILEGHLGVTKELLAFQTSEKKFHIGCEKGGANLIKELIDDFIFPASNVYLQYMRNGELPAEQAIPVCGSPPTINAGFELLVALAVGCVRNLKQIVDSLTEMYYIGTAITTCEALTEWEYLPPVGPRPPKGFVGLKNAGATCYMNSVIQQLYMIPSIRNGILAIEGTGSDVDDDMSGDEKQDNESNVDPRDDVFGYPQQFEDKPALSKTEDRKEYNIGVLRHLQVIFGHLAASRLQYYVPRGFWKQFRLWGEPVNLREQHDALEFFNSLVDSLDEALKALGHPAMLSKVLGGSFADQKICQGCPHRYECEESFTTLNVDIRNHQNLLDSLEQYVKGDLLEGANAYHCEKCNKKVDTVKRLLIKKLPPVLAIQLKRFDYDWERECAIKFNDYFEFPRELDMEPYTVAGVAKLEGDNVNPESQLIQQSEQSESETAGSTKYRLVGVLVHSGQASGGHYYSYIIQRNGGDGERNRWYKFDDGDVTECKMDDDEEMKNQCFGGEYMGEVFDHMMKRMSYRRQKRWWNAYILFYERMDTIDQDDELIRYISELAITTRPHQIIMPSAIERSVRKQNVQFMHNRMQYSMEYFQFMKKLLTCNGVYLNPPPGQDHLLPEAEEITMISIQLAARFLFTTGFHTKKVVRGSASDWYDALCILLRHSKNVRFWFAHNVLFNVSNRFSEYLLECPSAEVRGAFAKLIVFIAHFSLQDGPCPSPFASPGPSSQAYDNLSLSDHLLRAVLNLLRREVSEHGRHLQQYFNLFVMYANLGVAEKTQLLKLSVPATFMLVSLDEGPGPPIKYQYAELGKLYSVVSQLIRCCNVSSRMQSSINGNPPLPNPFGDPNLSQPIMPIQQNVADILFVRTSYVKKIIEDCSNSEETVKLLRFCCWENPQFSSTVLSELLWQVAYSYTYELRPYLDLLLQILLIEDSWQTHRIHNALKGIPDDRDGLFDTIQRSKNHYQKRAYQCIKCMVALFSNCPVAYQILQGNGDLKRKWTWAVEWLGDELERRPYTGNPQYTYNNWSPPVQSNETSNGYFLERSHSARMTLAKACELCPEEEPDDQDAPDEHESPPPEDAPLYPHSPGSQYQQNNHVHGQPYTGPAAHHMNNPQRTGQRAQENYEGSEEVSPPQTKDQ
Method in brief: as §1

UniProt O00487 = molecular target: UniProt O00487
UniProt O00487, sequence (O00487 whole entry): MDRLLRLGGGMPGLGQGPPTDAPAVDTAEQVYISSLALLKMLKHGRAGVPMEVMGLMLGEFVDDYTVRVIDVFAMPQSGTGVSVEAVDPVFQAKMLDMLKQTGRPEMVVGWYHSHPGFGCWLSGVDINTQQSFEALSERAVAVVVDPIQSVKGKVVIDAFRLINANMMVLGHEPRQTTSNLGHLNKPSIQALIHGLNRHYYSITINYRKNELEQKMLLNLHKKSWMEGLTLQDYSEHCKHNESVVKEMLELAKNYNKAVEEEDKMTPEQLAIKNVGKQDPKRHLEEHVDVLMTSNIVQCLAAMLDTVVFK
Method in brief: as §1

Measured: log2 ratio of Biotin-Ahx-Ub-VS probe labelling

COCC1C=CCCN1C(=O)CCl (stereo not given)
inactive: USP42 -0.485 | USP46 0.0708 | USP47 -0.789 | USP48 -0.152 | USP5 0.0548 | USP54 0.237 | USP7 -0.21 | USP8 -0.0182 | USP9X -0.16 | UniProt O00487 -0.0987
